PBM binding z-score data for 22 sequences are collected here from the supplement of paper PMC6555819.

This assay concerns THRa homodimer (NR concentration 90 nM). The assay is described as follows: PBM binding z-score (relative to random genomic background probes); higher = stronger binding; sequences stand for … in GC…GCGATTGACAGCGTAGAATGAAGG
The gist of the method: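 Ligand-free nuclear receptor dimers were bound for 1 h to custom Agilent 4×180K protein-binding microarrays. Detection used antibodies against each partner (one per run). Binding z-scores rest on regression-normalized fluorescence, with random background probes as the reference.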
The sequence GCTCGGAGGACAAGGTCAGATCTTTGTCCGTAGA came in with a PBM binding z-score of 1.58.
Consider CTACCAAGGTGAGCAAGGTCGTTGATTACTATTC, for which the PBM binding z-score is 1.29.
The figure for CGTCCAAGATCAAGGTCAGTGAAAGAGACTCGAA is 1.63; for AGAATGAGGTTATTAAGATCAGGGAGTTGCGGTC it is 0.897; for ACAGACAGGTGAGGAAGGTAACTCAGGCTATCAT it is 0.208.
Then CGTCCATGGTCAGCAGGTCAGTGAAAGCGACGTG, with -0.0849; and TCTTGTAGATCATAGGTTAAGAAAGCCGAAGCCT, with -0.386; and CAAACTAGGTCACAAAGGTCAAAGTCCGTGCGTA, with 2.58.
The sequence CTCGAAAGGTCGTGCTAAGGTGAGTATACCAAAC had a PBM binding z-score of 1.79.
Sequence TCGAGTAGGTTAACAATGGGGCATTCAGCTTTCT returned a PBM binding z-score of -0.587.
On to ACAGACAGGTGATGAAGGTTACTCAGGCTATCAT, for which the PBM binding z-score is 0.139.
Then AGAACGAGGGCACGCTGAGTTGATACCAGAGTAG, with 0.271.
On to TAGCCTACGTCATTGGGCCAGTATAGTACGCATC, for which the PBM binding z-score is -0.62.
GCGACTGGGGCATAAGCAGGTTACCATAACTTAA returned a PBM binding z-score of -0.368.
The figure for GCTTCTAGGTCAGGTTGGTCAGCTAACGGGTACG is 1.63.
TGCCAAAGTTCAAAGGTAACGTAAGTATCCACAC: the PBM binding z-score is -0.0439.
As for TCTCCGAGGACACGAAAGGTCAGAGCTCGACATC, the PBM binding z-score came out at 2.74.
CCGACTGGGGCAGAAAGGTTACCAAACCATCCGG yielded a PBM binding z-score of -0.598.
ACAGACAGGTGTTGAAGGTAACTCAGGCTATCAT had a PBM binding z-score of 0.073.
On to TCGAGTAGGTTAGCGGCATTCAGAATGGCGTCGA, for which the PBM binding z-score was -0.985.
Then CCTACTGGGCCATTCACAGGTCATTGATCATATG, with 0.728; and AGAATGAGGTTATACGTAAATCAGGGAAGAAAGT, with 0.605.
